LMP1 NFkB inh: EBV LMP1-driven NF-kappaB luciferase reporter inhibitors, primary screen, cell-based, luminescence, single point | LMP1-induced NF-kappaB luciferase reporter cells | inhibition, % at 12.5 µM | 350,000 tested, 0.69% active; in the data active means inhibition above about 41%;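 further: 0% = neutral control wells and 100% = reference inhibitor control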
MITF TRPM1 inh: inhibitors of MITF-dependent TRPM1 promoter reporter, primary screen, cell-based, SK-MEL-5, single point, luciferase. SK-MEL-5 TRPM1 promoter luciferase, 24 h. inhibition, % at 12.5 µM. 330,000 tested, 0.83% active. AID 488899, 2010;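 active means mean inhibition across replicates of 60% or more, whatever share of single replicates reaches that level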
PGC1a acetyl inh: inhibitors of PGC1a acetylation signal, primary screen, cell-based, U2OS, AlphaScreen, inhibitor mode | AID 651687, 2012 | inhibition, % at 15.6 µM | AlphaScreen anti-acetyl-lysine; with virally co-expressed GCN5 acetyltransferase | 350,000 tested, 0.17% active;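 active means every replicate shows inhibition of at least 40%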;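 further: 0% = neutral control wells and 100% = positive control wells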
EWS-Fli inh: EWS/Fli-driven NR0B1 reporter inhibitors, primary screen, A673 cells, NR0B1 luciferase, luminescence, MLPCN library | viability-normalised | inhibition, % at 12.6 µM | 350,000 tested, 0.67% active;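 active means mean inhibition of at least 50% after viability correction, with every replicate also passing that limit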;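 further: firefly luciferase signal divided by Alamar Blue viability fluorescence both relative to DMSO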
PAX8 reporter: inhibitors of PAX8-driven TPO luciferase reporter, primary screen, RMG-I cells, single concentration; 360,000 tested, 1.2% active; inhibition, % at 12.6 µM; SteadyGlo, 24 h; AID 652154, 2013;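 active means mean replicate inhibition at least 60% with every replicate also reaching 60%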;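 further: luciferase light reporting Pax8 driven TPO promoter activity; plate controls were median of neutral control wells for no effect and mitoxantrone controls for full effect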
LGR2 antag: inhibitors of bursicon-induced LGR2 CRE-luciferase signal, primary screen, cell-based, HEK293, CRE-luciferase reporter, bursicon stimulation; inhibition, % at 9.99 µM; 380,000 tested, 0.35% active; bursicon-stimulated, 4 h; Drosophila bursicon receptor LGR2 (rickets); AID 720647, 2013;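 active means drop in luminescence signal, shown as inhibition above about 50% in the replicate tests, limit read from the data, passing the limit was not always enough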;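 further: agonist challenge used bursicon conditioned medium at about half maximal strength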
The depositor's hits bear a star. The list is not random: actives were taken first. Their share in the collection is about 2.2%.

How did O=C(Cc1ccncc1)Nc1ccc2c(c1)[C@@H]1C[C@@H](CC(=O)NC3CCCC3)O[C@H](CO)[C@@H]1O2 do in these assays?
PGC1a acetyl inh: 1.4; EWS-Fli inh: 0.0; PAX8 reporter: -9.5; LGR2 antag: 1.3

How did COC(=O)[C@@]1(C)[C@H]2C(=O)N(Cc3ccccc3)C(=O)[C@H]2[C@H]2CN=C(SCc3ccc(C#N)cc3)N21 do in these assays?
LMP1 NFkB inh: 12.1; MITF TRPM1 inh: -4.5; PGC1a acetyl inh: 1.5; EWS-Fli inh: -6.7; PAX8 reporter: -7.7; LGR2 antag: 1.3

What do the screens show for `COc1ccc(-c2cc(C(=O)N3CCN(C(c4ccccc4)c4ccccc4)CC3)no2)cc1`?
LMP1 NFkB inh: 6.0; MITF TRPM1 inh: -2.5; PGC1a acetyl inh: -16.8; EWS-Fli inh: 9.4; LGR2 antag: 4.5

How did O=C(CCN1CCCCC1)N[C@H]1CC[C@@H](CCNS(=O)(=O)c2ccccc2)O[C@@H]1CO do in these assays?
PGC1a acetyl inh: -8.0; EWS-Fli inh: -5.8; PAX8 reporter: 0.3; LGR2 antag: 1.4

What do the screens show for `O=C1CSC(c2ccc(F)cc2)N1c1nc2ccccc2s1` (configuration not stated)?
LMP1 NFkB inh: 61.9*; MITF TRPM1 inh: 1.6; PGC1a acetyl inh: 0.6; PAX8 reporter: -0.5; LGR2 antag: -6.0

How did C[C@@H]1CCCCO[C@H](CN(C)C(=O)CCC(F)(F)F)[C@H](C)CN([C@@H](C)CO)C(=O)c2cc(NC(=O)Nc3ccc4c(c3)OCO4)ccc2O1 do in these assays?
PGC1a acetyl inh: 5.8; EWS-Fli inh: 3.9; PAX8 reporter: 68.2*; LGR2 antag: 29.3

How did CN(C)C(=O)C[C@@H]1C=C[C@H](NC(=O)C2CCC2)[C@H](CO)O1 do in these assays?
PGC1a acetyl inh: -6.5; EWS-Fli inh: -2.8; PAX8 reporter: 2.7; LGR2 antag: 5.2

How did Cc1ccc2cccc(NS(=O)(=O)c3ccccc3)c2n1 do in these assays?
EWS-Fli inh: -32.0; PAX8 reporter: 96.2*; LGR2 antag: 15.5

Results for C[C@H]1CCCCO[C@H](CN(C)C(=O)NC2CCCCC2)[C@@H](C)CN([C@@H](C)CO)C(=O)c2cc(NC(=O)NC3CCCCC3)ccc2O1 ?
PGC1a acetyl inh: 5.7; EWS-Fli inh: 8.4; PAX8 reporter: 66.4*; LGR2 antag: -0.2

What do the screens show for `C[C@@H]1CN([C@@H](C)CO)C(=O)c2cc(NC(=O)Nc3ccc(F)cc3)ccc2O[C@@H]1CN(C)Cc1ccc(C(F)(F)F)cc1`?
PGC1a acetyl inh: 8.3; EWS-Fli inh: 11.0; PAX8 reporter: 69.9*; LGR2 antag: -6.1

What do the screens show for `CCOc1ccccc1-n1c(CN2CCN(C(=O)c3ccco3)CC2)nc2ccccc2c1=O`?
LMP1 NFkB inh: -0.9; MITF TRPM1 inh: 80.3*

How did C[C@@H]1CCCCO[C@@H](CN(C)C(=O)Cc2ccccc2)[C@@H](C)CN([C@@H](C)CO)C(=O)c2cc(NC(=O)Nc3ccc(F)cc3)ccc2O1 do in these assays?
PGC1a acetyl inh: 3.4; EWS-Fli inh: 3.7; PAX8 reporter: -17.5; LGR2 antag: 11.5

Results for OC(CNCC(c1ccc(Cl)cc1Cl)c1c[nH]c2ccccc12)c1ccccc1 (configuration not stated) ?
LMP1 NFkB inh: -36.8; MITF TRPM1 inh: 100.2*; PGC1a acetyl inh: -1.5; EWS-Fli inh: 48.0; PAX8 reporter: 93.3*; LGR2 antag: 101.9*

Results for Cc1ccc(S(=O)(=O)Nc2cccc3cccnc23)c([N+](=O)[O-])c1 ?
LMP1 NFkB inh: 12.6; MITF TRPM1 inh: 88.4*; EWS-Fli inh: 6.6; PAX8 reporter: 71.0*; LGR2 antag: -0.4

What do the screens show for `O=c1oc(-c2ccccc2)cc(Cl)c1Cl`?
LMP1 NFkB inh: 8.4; MITF TRPM1 inh: 45.6; PGC1a acetyl inh: -115.0; EWS-Fli inh: 59.3*; PAX8 reporter: 4.3; LGR2 antag: -6.3

High-throughput results as filed in PubChem.
